# Bioassay records: PubChem BioAssay, National Center for Advancing Translational Sciences (NCATS)
# Hits are enriched below; roughly 0.43% of the tested compounds scored in any of these assays.
# GAA glycogen – qHTS Assay for Inhibitors and Activators of Human alpha-Glucosidase Cleavage of Glycogen | Lysosomal alpha-glucosidase (Homo sapiens), P10253 | recombinant GAA, glycogen substrate, Amplex Red glucose oxidase fluorescence | Potency, µM (series often up to 76.4 µM), without a hit: at the highest dose activity change, negative = inhibition, hits mostly inhibitors | hit rate 0.38% among 300,000 | AID 2100, 2009;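 note: potency is the fitted concentration of half-maximal effect; 0% = full enzyme reaction and -100% = no-enzyme basal signal; the screen sought inhibitors and activators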
#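 Recombinant human enzyme (4 nM); glycogen substrate; 37 C, 40 min, pH 5.0. Readout: coupled glucose oxidase/Amplex Red fluorescence.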
# GLA inh pH 4.5 – qHTS Assay for Inhibitors of Human alpha-Galactosidase at pH 4.5. activity change, negative = inhibition, % at 105 µM. AID 1467, 2008. 230,000 tested, under 10 active. purified enzyme, 4-MU-alpha-Gal fluorescence, pH 4.5;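 note: 0% = full activity with enzyme and -100% = basal without enzyme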
# N370S GC mod – qHTS Assay for Inhibitors and Activators of N370S glucocerebrosidase as a Potential Chaperone Treatment of Gaucher Disease; N370S GC spleen homogenate, 4MU-glucoside fluorescence; Potency, µM (titrated, usually from 59.4 µM), inactives show at the highest dose activity change, negative = inhibition, actives largely listed as inhibitors; hit rate 0.092% among 330,000;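 note: potency is the fitted concentration of half-maximal effect; 0% = full enzyme activity and -100% = no enzyme basal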
# GAA spleen mod – qHTS Assay for Inhibitors and Activators of Human alpha-Glucosidase From Spleen Homogenate | human spleen homogenate, 4-MU-alpha-glucoside fluorescence | Potency, µM (titrated, usually from 79.9 µM), for inactives: at the top dose activity change, negative = inhibition, most hits filed as inhibitors | hit rate 0.006% among 240,000;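 note: potency is the fitted concentration of half-maximal effect; 0% = enzyme with vehicle and -100% = no enzyme basal signal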
#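 Human spleen homogenate (1 ug) with 4-methylumbelliferyl-alpha-D-glucopyranoside (1 mM final) in 50 mM citrate/phosphate pH 5.0, 0.01% Tween-20; 40 min at 37 C. Stopped at pH 10; 4-MU fluorescence Ex 365/Em 440 nm; AC50 by Hill fit.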
# GAA inhib – qHTS Assay for Inhibitors of Human alpha-Glucosidase as a Potential Chaperone Treatment of Pompe Disease | Lysosomal alpha-glucosidase (Homo sapiens), P10253 | purified human GAA, 4-MU-alpha-glucoside fluorescence | Potency, µM (top dose mostly 76.9 µM), for the others: top-dose activity change, negative = inhibition, actives largely listed as inhibitors | hit rate 0.005% among 200,000 | AID 1466, 2008;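 note: potency is the fitted concentration of half-maximal effect; plate controls were uninhibited enzyme wells for no effect and no-enzyme background for full effect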
#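 Enzyme (4 nM final) mixed with compound (up to 77 uM), then 4-MU-alpha-D-pyranoside (400 uM final) added; 20 min at room temperature, pH 5.0. Reaction stopped at pH 10, fluorescence read, AC50 derived by Hill fit.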
# aGal spleen mod – qHTS Assay for Inhibitors and Activators of Human alpha-Galactosidase From Spleen Homogenate | human spleen homogenate, 4MU-alpha-Gal fluorescence, 40 min | hit rate 0.008% among 240,000 | Potency, µM (highest dose often 80 µM), for inactives: at the highest dose activity change, negative = inhibition, most hits filed as inhibitors;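 note: potency is the fitted concentration of half-maximal effect; 0% = enzyme with vehicle and -100% = no enzyme basal signal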
# Target sequence (P06280 32-429 limits assumed): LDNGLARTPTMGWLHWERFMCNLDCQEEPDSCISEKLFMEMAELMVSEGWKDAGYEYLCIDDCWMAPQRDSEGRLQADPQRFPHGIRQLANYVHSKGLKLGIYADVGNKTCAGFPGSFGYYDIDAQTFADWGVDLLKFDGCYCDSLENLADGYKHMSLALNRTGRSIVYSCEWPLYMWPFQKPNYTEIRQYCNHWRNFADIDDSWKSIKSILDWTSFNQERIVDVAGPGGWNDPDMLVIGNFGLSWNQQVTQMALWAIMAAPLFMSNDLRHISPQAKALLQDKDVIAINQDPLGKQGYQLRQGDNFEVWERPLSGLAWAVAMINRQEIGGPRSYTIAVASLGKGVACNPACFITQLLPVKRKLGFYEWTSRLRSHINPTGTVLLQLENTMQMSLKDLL
#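 qHTS titration in buffer at pH 5.0. Alpha-galactosidase activity in spleen homogenate was measured via 4-methylumbelliferone release from 1 mM fluorogenic substrate after 40 min at 37C and a pH 10 stop. AC50 came from Hill fits of control-normalized data.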
# * = called active by the depositor; u = inconclusive; x = no result given; [ ] = remark or other dose. Calls come from the whole dose curve; as a rule, active = well fitted curve in the direction sought with a large enough effect; inconclusive = small, poorly fitted or top-dose-only effect, or another doubt; inactive = no such curve, though single readings can be large; an effect the other way counts as inactive or inconclusive.
SMILES,GAA glycogen,GLA inh pH 4.5,N370S GC mod,GAA spleen mod,GAA inhib,aGal spleen mod
O=c1c(-c2ccc(F)c(F)c2)nc2cncnc2n1Cc1ccccc1,x,x,17%,-10%,x,-20%
Cc1ccccc1OC1=NS(=O)(=O)c2ccccc21,-6%,1,0%,-3%,u,-13%
COc1ccc(OCCn2cc(/C(N)=N/O)c3ccccc32)cc1,12µM*,1,-15%,-5%,u,9%
Cc1ccc(-n2nc(C)c3c2OC(N)=C(C#N)C3c2ccoc2)cc1 (centres undefined),22µM*,9,-24%,-3%,-4%,4%
CCn1c(SCC(=O)c2ccc(O)c(O)c2)nnc1-c1ccccc1,7.9µM*,7,-7%,-8%,u,-3%
O=C(O)c1cc(NCc2c(F)cccc2Cl)ccc1N1CCOCC1,7.1µM*,2,24%,-7%,3%,0%
Cc1ccc(C2C3=C(CC(C)(C)CC3=O)OC3=C2C(=O)CC(C)(C)C3)cc1,-9%,-1,0%,-2%,6%,1%
O=C(NCc1cccs1)Nc1cccs1,4µM*,1,-13%,-5%,-3%,2%
Oc1ccccc1-c1nc2cnccn2c1Nc1ccc2c(c1)OCCO2,7.9µM*,-5,15%,-3%,u,3%
CCCCC1=CC2=C(c3ccco3)C(=O)C(C)(OC(=O)c3ccc(OC)cc3)C(=O)C2=CO1 (centres undefined),x,-5,-8%,2%,x,-10%
COC(=O)C/C=C\[C@@H](C)[C@@H](/C=N\OC[C@@H](O)[C@H]1O[C@H]2OC(C)(C)O[C@H]2[C@@H]1O)OC,x,x,0%[12.8 µM],-1%[17.4 µM],x,-3%[17.5 µM]
Cc1ccc(C(O)(C(=O)NNc2ccccn2)c2ccc(C)cc2)cc1,5µM*,-8,-4%,-6%,-11%,6%
c1ccc(C2[C@H]3CN(CC4CCCCC4)[C@H](c4ccccc4)C34CC2(c2cccnc2)C4)cc1 (some centres undefined),-1%,2,14µM*,1%,x,3%
Nc1[nH]ncc1-c1ccc(Cl)cc1,-18%,1,-2%,x,-8%,15%
Cc1c(Cc2ccccc2)c(=O)oc2c(O)c(O)ccc12,5µM*,5,-10%,3%,-9%,1%
COc1cc(/C=N/Nc2nncn2/N=C/c2ccc(O)c(OC)c2)ccc1O,10µM*,-3,-7%,-5%,1%,1%
CN(C)C(/C=C/Nc1ccc(O)cc1)=C(C#N)C#N,7.9µM*,8,-4%,-2%,-11%,-3%
C#CCOCCOCCOCCNc1nc(N2CCN(C(=O)CCCCCCCCCCNC(=O)Cn3cc(C[C@@H](C)O)nn3)CC2)nc(N2CCN(C(=O)CCCCCCCCCCNC(=O)[C@H](CCCCN)n3cc(C[C@@H](C)CC)nn3)CC2)n1,x,x,22µM*,x,x,x
CN1c2ccccc2C(C)(C)C12C=Cc1cc(O)ccc1O2 (centres undefined),12µM*,-20,1%,-11%,0%,5%
Cc1ccccc1NS(=O)(=O)c1ccc2[nH]cc(C(=O)NCCc3ccccc3)c(=O)c2c1,x,x,-6%,x,x,x
O=C(Nc1ccc(F)cc1)N1CCOCC1,8%,-1,1%,-13%,-5%,-6%
COc1ccccc1NC(=O)CN(c1cc(C)cc(C)c1)S(=O)(=O)c1c(C)[nH]c(=O)[nH]c1=O,-11%[76.3 µM],x,x,x,x,x
COc1ccccc1-c1nnc(SCC(=O)c2ccc(Cl)cc2)n1-c1ccccc1,-6%[76.3 µM],x,x,x,x,x
CN1CCN(C(=O)Nc2cccc(Cl)c2)c2cccnc21,4.5µM*,x,x,x,x,x
O=[N+]([O-])c1cccc(Cl)c1Cl,x,x,1%,-6%,x,6%
SMILES,GAA glycogen,GLA inh pH 4.5,N370S GC mod,GAA spleen mod,GAA inhib,aGal spleen mod
C1CCc2nnc(-c3nnc4n3CCCCC4)n2CC1,4%,0,-2%,-14%,-1%,-5%
C/C(CC(=O)Nc1ccc(Cl)cc1Cl)=N\NC(N)=S,22µM*,7,10%,-4%,-5%,-1%
COC(=O)NC(c1ccco1)[C@]1(C(C)=O)CCCC1=O (some centres undefined),x,x,9%[12.8 µM],3%[17.4 µM],x,-5%[17.5 µM]
CCc1ccc(NS(=O)(=O)c2ccc3oc(=O)c4ncn(CC)c4c3c2)cc1,3%[76.3 µM],x,x,x,x,x
O=C(/C=C/Nc1ccccc1Oc1ccccc1)c1ccco1,-10%,-7,6%,-3%,-6%,-8%
Cc1ccc(Nc2c(-c3ccsc3)nc3c(C)cccn23)cc1,11µM*,x,x,x,x,x
C=CCn1cc(/C=N/Nc2nc3ccccc3[nH]2)c2ccccc21,28µM*,2,u,-5%,-8%,1%
CCOC(=O)NC1(Nc2ccc(Cl)cn2)Oc2ccccc2O1,22µM*,-3,-2%,-3%,3%,2%
CC1OC(OCC2OC(Oc3c(-c4ccc(O)cc4)oc4cc(O)cc(O)c4c3=O)C(O)C(O)C2O)C(O)C(O)C1O (centres undefined),u,-3,-15%,-1%,x,-11%
COc1cc(-c2nc3cnccn3c2Nc2c(C)cccc2C)ccc1O,14µM*,-2,0%,0%,-1%,-3%
CC(C)c1nc(C(=O)N2CCc3c([nH]c4ccccc34)C2c2ccccn2)cs1 (centres undefined),-21%,-18,-28%,4%,u,-17%
Cn1cc(CN(CCCN2CCOCC2)C(=S)Nc2cccc(Cl)c2)c2ccccc21,-20%,-2,10µM*,-2%,1%,3%
COc1ccc2c(c1OC)C(Cc1ccccc1)N1CCc3cc4c(cc3C1=C2)OCO4 (centres undefined),x,-13,5%,4%,x,3%
CN1CCc2cccc3c2[C@H]1Cc1ccc(O)c(O)c1-3,7.9µM*,8,-10%,6%,2%[15.4 µM],0%
COc1cc2oc(-c3ccc(O)cc3)cc(=O)c2c(OC)c1O,-7%,-13,u,-5%,4%[15.4 µM],-12%
CCOC(=O)/C(=N\Nc1cccc(C(F)(F)F)c1)N1CCOCC1,u,-3,-2%,-2%,-4%,2%
O=C1c2ccccc2C(=O)N1Cc1cc(Cl)c(O)c([N+](=O)[O-])c1,0%,x,-6%,x,x,x
CN1CCc2ccc3c4c2[C@]1(C)Cc1cccc(c1-4)OCO3,x,x,1%,3%,x,-25%
C[C@@H]1O[C@@H](OC[C@H]2O[C@@H](Oc3c(-c4ccc(O)c(O)c4)oc4cc(O)cc(O)c4c3=O)[C@H](O)[C@@H](O)[C@@H]2O)[C@H](O)[C@H](O)[C@H]1O,3.2µM*,-6,-1%,-4%,-2%[15.4 µM],-10%
